Records with an inconclusive call do not appear. Activity calls are given as the source filed them. How the source made its calls: active means hit-call score of the fitted dose curve at least 0.9, where 1 is the maximum; inconclusive means response in the unintended direction; inactive means score below 0.9.
Target: Oxysterols receptor LXR-beta (Homo sapiens) (UniProt P55055)
Assay: ATG_LXRb_TRANS: Attagene TRANS-FACTORIAL HepG2 Assay for human Liver X Receptor beta (LXRb) (AID 2282981)
Conditions: HepG2 Attagene TRANS GAL4-LXRb reporter, mRNA
Method in brief: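 In this TRANS format, exogenous chimeric NR-Gal4 protein activity, not endogenous factors, drives reporter expression in transfected human HepG2 cells. Exposure lasted 24 h; reporter mRNA was read by fluorescent capillary electrophoresis.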

Chain of Oxysterols receptor LXR-beta (Homo sapiens) (P55055 whole entry, looked up): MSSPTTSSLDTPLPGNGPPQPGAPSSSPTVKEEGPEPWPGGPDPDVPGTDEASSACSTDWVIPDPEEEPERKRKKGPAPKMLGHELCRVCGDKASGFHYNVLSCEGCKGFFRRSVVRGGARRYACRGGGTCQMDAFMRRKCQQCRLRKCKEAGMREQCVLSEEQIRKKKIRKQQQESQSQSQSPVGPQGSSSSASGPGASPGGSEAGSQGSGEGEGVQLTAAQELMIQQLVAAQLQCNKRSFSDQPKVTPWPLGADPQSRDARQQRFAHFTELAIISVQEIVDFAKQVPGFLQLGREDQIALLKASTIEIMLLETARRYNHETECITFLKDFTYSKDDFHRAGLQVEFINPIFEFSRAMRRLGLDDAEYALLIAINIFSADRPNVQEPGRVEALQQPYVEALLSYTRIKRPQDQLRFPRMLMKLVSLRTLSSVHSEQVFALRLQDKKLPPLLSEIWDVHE

SMILES	outcome
CN1CN(C)CN(C)C1	inactive
Cc1ccc2c(c1)OCC(=O)CO2	inactive
C=CC(=O)OCC(F)(F)C(F)(F)C(F)(F)C(F)(F)C(F)(F)C(F)(F)C(F)(F)C(F)F	inactive
C[Si](Cl)(Cl)CCC(F)(F)C(F)(F)C(F)(F)C(F)(F)C(F)(F)C(F)(F)F	inactive
CCC(=O)OC(C)c1ccccc1 (stereo not drawn)	inactive
CCCCCCCCCCCCCCCCC	inactive
FC(F)(F)C(F)(F)C(F)(F)CC1CO1 (stereo not drawn)	inactive
OCCCC(F)(F)C(F)(F)C(F)(F)C(F)(F)C(F)(F)C(F)(F)C(F)(F)C(F)(F)F	inactive
CNS(=O)(=O)C(F)(F)C(F)(F)C(F)(F)C(F)(F)C(F)(F)C(F)(F)C(F)(F)C(F)(F)F	inactive
O=C1c2ccccc2C(=O)c2c(Cl)cccc21	inactive
O=C(O)CCC(F)(F)C(F)(F)C(F)(F)F	inactive
O=C(Cl)C(F)(F)C(F)(F)C(F)(F)C(F)(F)C(F)(F)C(F)(F)F	inactive
OCC(O)CC(F)(F)C(F)(F)C(F)(F)C(F)(F)C(F)(F)C(F)(F)C(F)(F)C(F)(F)F (stereo not drawn)	inactive
CCOC(=O)CCC(C)=O	inactive
CCC(C)CO (stereo not drawn)	inactive
NC(=O)C(F)(F)C(F)(F)C(F)(F)F	inactive
CCCCCCCCCCCCCC[P+](CCCC)(CCCC)CCCC	inactive
Oc1ccc2c(c1)CCC2	inactive
CCOC(=O)CC(=O)C(F)(F)C(F)(F)F	inactive
CN(C)C(C)(C)CO	inactive
C=CC(=O)OCC(F)(F)C(F)(F)C(F)(F)COC(=O)C=C	inactive
CO[Si](C)(CCC(F)(F)C(F)(F)C(F)(F)C(F)(F)C(F)(F)C(F)(F)F)OC	inactive
O=C(O)C(F)(F)C(F)(F)C(F)(F)OC(F)(F)F	inactive
CCOC(=O)C1CC(=O)C(=C(O)C2CC2)C(=O)C1 (stereo not drawn)	inactive
Cc1ccc(O)c(-n2nc3ccccc3n2)c1	inactive
CCN(CC)c1ccc(N=Nc2ccccc2)cc1	inactive

Target: Hepatocyte nuclear factor 4-alpha (Homo sapiens) (UniProt P41235)
Sequence (P41235 whole entry, looked up): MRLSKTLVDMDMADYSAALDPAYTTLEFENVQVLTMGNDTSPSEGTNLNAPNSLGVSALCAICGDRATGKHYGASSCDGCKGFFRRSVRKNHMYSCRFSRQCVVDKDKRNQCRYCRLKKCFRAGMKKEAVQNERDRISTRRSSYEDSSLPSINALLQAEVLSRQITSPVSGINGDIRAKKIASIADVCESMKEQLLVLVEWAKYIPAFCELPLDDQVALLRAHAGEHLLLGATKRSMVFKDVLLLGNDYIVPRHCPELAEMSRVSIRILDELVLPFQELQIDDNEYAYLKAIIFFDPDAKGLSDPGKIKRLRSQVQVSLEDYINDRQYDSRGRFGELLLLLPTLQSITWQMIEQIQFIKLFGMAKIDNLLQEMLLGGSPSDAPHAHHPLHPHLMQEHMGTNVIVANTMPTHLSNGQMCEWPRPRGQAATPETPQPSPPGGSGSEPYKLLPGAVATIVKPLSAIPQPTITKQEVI
Assay: ATG_HNF4a_TRANS: Attagene TRANS-FACTORIAL HepG2 Assay for human Hepatocyte Nuclear Factor 4 alpha (HNF4a) (AID 2282982)
Conditions: HepG2 HNF4a transactivation reporter, mRNA readout
Method in brief: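 Cells used were human HepG2, transiently carrying GAL4-UAS reporter units read out against exogenous NR-GAL4 chimeras. Reporter transcript levels after 24 h dosing were quantified by fluorescent RT-PCR and capillary electrophoresis.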

SMILES	outcome
C[Si](Cl)(Cl)CCC(F)(F)C(F)(F)C(F)(F)C(F)(F)C(F)(F)C(F)(F)F	inactive
CCC(=O)OC(C)c1ccccc1 (stereo not drawn)	inactive
CCCCCCCCCCCCCCCCC	inactive
OCCCC(F)(F)C(F)(F)C(F)(F)C(F)(F)C(F)(F)C(F)(F)C(F)(F)C(F)(F)F	inactive
CNS(=O)(=O)C(F)(F)C(F)(F)C(F)(F)C(F)(F)C(F)(F)C(F)(F)C(F)(F)C(F)(F)F	inactive
CCOC(C=C(C)CCC=C(C)C)OCC	inactive
O=C(O)CCC(F)(F)C(F)(F)C(F)(F)F	inactive
O=C(Cl)C(F)(F)C(F)(F)C(F)(F)C(F)(F)C(F)(F)C(F)(F)F	inactive
OCC(O)CC(F)(F)C(F)(F)C(F)(F)C(F)(F)C(F)(F)C(F)(F)C(F)(F)C(F)(F)F (stereo not drawn)	inactive
NC(=O)C(F)(F)C(F)(F)C(F)(F)F	inactive
Nc1c(Br)cc([N+](=O)[O-])cc1Br	inactive
Cc1ccc([N+](=O)[O-])c(C)c1	inactive
Oc1ccc2c(c1)CCC2	inactive
CCOC(=O)CC(=O)C(F)(F)C(F)(F)F	inactive
CN(C)C(C)(C)CO	inactive
C=CC(=O)OCC(F)(F)C(F)(F)C(F)(F)COC(=O)C=C	inactive
CO[Si](C)(CCC(F)(F)C(F)(F)C(F)(F)C(F)(F)C(F)(F)C(F)(F)F)OC	inactive
O=S(=O)(OCC(F)(F)F)C(F)(F)C(F)(F)C(F)(F)C(F)(F)F	inactive
O=C(O)C(F)(F)C(F)(F)C(F)(F)OC(F)(F)F	inactive
CCN(CC)c1ccc(N=Nc2ccccc2)cc1	inactive

Test system: not listed separately
Assay: ATG_M_06_TRANS: Attagene TRANS-FACTORIAL HepG2 Assay for M06 Transcription Factor (Internal Marker) (AID 2282983)
Conditions: HepG2 Attagene TRANS M06 internal marker reporter
Method in brief: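 HepG2 cells transiently transfected with multiplexed GAL4-UAS reporter transcription units; after 24 h compound exposure, reporter mRNA measured by RT-PCR, FAM-labelled primer extension, HpaI digestion and capillary electrophoresis. Gain-of-signal fitted versus DMSO baseline; background control readout.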

SMILES	outcome
CN1CN(C)CN(C)C1	inactive
C=CC(=O)OCC(F)(F)C(F)(F)C(F)(F)C(F)(F)C(F)(F)C(F)(F)C(F)(F)C(F)F	inactive
C[Si](Cl)(Cl)CCC(F)(F)C(F)(F)C(F)(F)C(F)(F)C(F)(F)C(F)(F)F	inactive
CCC(=O)OC(C)c1ccccc1 (stereo not drawn)	inactive
CCCCCCCCCCCCCCCCC	inactive
FC(F)(F)C(F)(F)C(F)(F)CC1CO1 (stereo not drawn)	inactive
CCCCCCCC/C=C\CCCCCCCC(=O)OCC(O)CO (stereo not drawn)	inactive
OCCCC(F)(F)C(F)(F)C(F)(F)C(F)(F)C(F)(F)C(F)(F)C(F)(F)C(F)(F)F	inactive
CCCCCCCC/C=C\CCCCCCCC(=O)N(C)CC(=O)O	inactive
O=C1c2ccccc2C(=O)c2c(Cl)cccc21	inactive
O=C(O)CCC(F)(F)C(F)(F)C(F)(F)F	inactive
O=C(Cl)C(F)(F)C(F)(F)C(F)(F)C(F)(F)C(F)(F)C(F)(F)F	inactive
OCC(O)CC(F)(F)C(F)(F)C(F)(F)C(F)(F)C(F)(F)C(F)(F)C(F)(F)C(F)(F)F (stereo not drawn)	inactive
CCC(C)CO (stereo not drawn)	inactive
NC(=O)C(F)(F)C(F)(F)C(F)(F)F	inactive
OCCCCl	inactive
Nc1c(Br)cc([N+](=O)[O-])cc1Br	inactive
CCCCCCCCCCCCCC[P+](CCCC)(CCCC)CCCC	inactive
Cc1ccc([N+](=O)[O-])c(C)c1	inactive
Oc1ccc2c(c1)CCC2	inactive
CN(C)C(C)(C)CO	inactive
C=CC(=O)OCC(F)(F)C(F)(F)C(F)(F)COC(=O)C=C	inactive
O=S(=O)(OCC(F)(F)F)C(F)(F)C(F)(F)C(F)(F)C(F)(F)F	inactive
O=C(O)C(F)(F)C(F)(F)C(F)(F)OC(F)(F)F	inactive
CCOC(=O)C1CC(=O)C(=C(O)C2CC2)C(=O)C1 (stereo not drawn)	inactive
Cc1ccc(O)c(-n2nc3ccccc3n2)c1	inactive

Reference: PubChem BioAssay (EPA / NIEHS)
